The values that follow come from PubChem BioAssay AID504333 (National Center for Advancing Translational Sciences (NCATS), 2011).

The whole screen tested about 360,000 compounds, of which about 16,000 (4.4%) were called active. Another 9% or so got no clear call; they are omitted. The entries come from a sample that favours actives as a whole. A number with no mark means an inactive call. The call rests on the fitted dose curve; in most records, active means well fitted inhibition curve with a large enough effect; inconclusive means small, poorly fitted or top-dose-only effect; inactive means no such curve, though single readings can be large or run the other way.
On the % scale 0 is the no-effect control and ±100 the full control effect; potency means the concentration at half of the fitted maximal effect.

In the test the target is Bromodomain adjacent to zinc finger domain protein 2B (Homo sapiens) (UniProt Q9UIF8). Nature of the test: qHTS Assay for Inhibitors of BAZ2B. Further: nearly all actives have a fitted effect of over 60% in size. The following applies: AlphaScreen BAZ2B-H3K14Ac peptide displacement; series mostly up to 114 µM; activity change, negative = inhibition: at the top concentration. In a few lines: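 AlphaScreen luminescence quantifies BAZ2B engagement of H3K14Ac peptide; the protein and biotinylated peptide are both at 50 nM final, buffer PBS pH 7.4 with 0.01% Tween-20, all steps at room temperature.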
Sequence of Bromodomain adjacent to zinc finger domain protein 2B (Homo sapiens) (Q9UIF8 whole entry, looked up, the tested form may be a part): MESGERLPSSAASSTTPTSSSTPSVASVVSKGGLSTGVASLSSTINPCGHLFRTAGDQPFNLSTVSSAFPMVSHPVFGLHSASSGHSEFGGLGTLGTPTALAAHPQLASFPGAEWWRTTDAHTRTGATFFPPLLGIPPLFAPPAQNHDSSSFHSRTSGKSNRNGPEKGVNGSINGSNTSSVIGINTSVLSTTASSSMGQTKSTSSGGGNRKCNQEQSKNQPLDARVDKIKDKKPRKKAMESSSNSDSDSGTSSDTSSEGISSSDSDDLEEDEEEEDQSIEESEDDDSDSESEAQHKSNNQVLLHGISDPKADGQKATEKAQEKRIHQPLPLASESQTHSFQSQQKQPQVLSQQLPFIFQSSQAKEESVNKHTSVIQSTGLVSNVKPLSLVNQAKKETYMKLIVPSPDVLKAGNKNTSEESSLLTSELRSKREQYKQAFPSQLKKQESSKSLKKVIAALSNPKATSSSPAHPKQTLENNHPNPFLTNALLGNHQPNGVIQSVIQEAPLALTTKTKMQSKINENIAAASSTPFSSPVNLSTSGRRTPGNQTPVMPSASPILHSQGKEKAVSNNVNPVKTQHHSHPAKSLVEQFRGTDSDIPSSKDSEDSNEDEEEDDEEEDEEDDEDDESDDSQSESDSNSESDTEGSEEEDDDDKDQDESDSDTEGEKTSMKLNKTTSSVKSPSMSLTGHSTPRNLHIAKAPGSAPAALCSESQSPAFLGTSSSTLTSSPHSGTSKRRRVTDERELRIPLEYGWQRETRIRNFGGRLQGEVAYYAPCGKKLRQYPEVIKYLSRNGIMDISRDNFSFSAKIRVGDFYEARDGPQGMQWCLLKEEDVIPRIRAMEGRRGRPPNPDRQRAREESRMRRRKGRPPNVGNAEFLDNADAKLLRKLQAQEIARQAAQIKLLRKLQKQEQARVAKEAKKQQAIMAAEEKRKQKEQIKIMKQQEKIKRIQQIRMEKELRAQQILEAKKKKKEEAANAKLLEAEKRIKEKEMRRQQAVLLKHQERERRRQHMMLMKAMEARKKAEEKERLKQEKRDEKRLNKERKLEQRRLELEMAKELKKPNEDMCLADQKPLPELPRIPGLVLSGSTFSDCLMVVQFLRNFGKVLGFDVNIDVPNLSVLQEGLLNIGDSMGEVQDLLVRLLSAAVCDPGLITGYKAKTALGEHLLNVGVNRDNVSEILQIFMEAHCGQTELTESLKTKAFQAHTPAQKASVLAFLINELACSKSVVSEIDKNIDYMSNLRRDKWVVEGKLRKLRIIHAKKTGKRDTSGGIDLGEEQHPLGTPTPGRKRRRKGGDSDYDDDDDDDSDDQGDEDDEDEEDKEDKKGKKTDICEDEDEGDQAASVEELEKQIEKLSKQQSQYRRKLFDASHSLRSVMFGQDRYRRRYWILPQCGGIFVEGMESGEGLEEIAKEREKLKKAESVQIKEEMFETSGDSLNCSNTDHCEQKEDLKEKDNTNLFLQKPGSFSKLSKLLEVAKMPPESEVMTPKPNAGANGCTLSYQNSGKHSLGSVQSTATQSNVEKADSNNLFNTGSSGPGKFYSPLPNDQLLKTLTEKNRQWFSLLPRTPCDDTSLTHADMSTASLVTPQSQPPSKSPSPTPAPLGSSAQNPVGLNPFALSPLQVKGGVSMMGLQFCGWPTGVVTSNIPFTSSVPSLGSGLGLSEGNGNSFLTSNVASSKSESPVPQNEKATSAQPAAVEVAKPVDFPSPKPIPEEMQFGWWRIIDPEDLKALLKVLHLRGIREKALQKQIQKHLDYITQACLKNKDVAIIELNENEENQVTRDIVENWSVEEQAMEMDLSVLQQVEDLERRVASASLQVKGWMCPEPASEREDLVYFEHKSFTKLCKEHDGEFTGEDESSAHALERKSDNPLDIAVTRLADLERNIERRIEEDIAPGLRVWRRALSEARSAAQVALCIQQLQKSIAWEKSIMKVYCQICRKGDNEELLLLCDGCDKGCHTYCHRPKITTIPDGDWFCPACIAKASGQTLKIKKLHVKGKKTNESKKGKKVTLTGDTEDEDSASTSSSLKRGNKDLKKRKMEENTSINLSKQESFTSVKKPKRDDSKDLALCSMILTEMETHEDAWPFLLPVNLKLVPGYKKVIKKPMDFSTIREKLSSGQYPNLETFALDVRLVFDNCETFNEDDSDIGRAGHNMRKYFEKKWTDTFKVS
`O=C(c1cncc(Br)c1)N1CCN(c2ccc([N+](=O)[O-])cc2)CC1`: the “activity change, negative = inhibition” value was 3.58%.

As to `CCN(CCCNC(=O)c1cc2cc3cc(OC)ccc3nc2s1)c1ccccc1`, the “activity change, negative = inhibition” value was -27.3%. For the molecule `COc1ccccc1NC(=O)CSC1=Nc2ccccc2C2=NC(CC(=O)NCc3cccs3)C(=O)N12` (stereo not drawn), the “activity change, negative = inhibition” value is -0.849%. Turning to `Cc1cc(-c2ccc(C)c(S(=O)(=O)Nc3ccc(S(N)(=O)=O)cc3)c2)on1`, the “activity change, negative = inhibition” value is -16.6%.

As for `COc1ccccc1N1CCN(c2ccc([N+](=O)[O-])nc2)CC1`, the “activity change, negative = inhibition” value is -22%. Regarding `Cc1cccn2c(=O)c(C(=O)NC(C)c3ccccc3)cnc12` (stereo not drawn), the “activity change, negative = inhibition” value was -1.1%. Consider `COc1ccc(CCNCc2c(-c3ccccc3)n(C)c3ccccc23)cc1`, for which the Potency is 50.1 µM (active). For `CCOC(=O)c1ccc(NC(=O)C2CC(=O)NC(=Nc3ccc(C)c(C)c3)S2)cc1` (stereo not drawn), the “activity change, negative = inhibition” value was -0.662%. Regarding `Cc1sc2ncn(CC(=O)N3CCN(c4ccc(F)cc4)CC3)c(=O)c2c1S(=O)(=O)N1CCN(c2ncccn2)CC1`, the “activity change, negative = inhibition” value was -11.3%. Take `Cc1cc(OCCCCOc2ccc(C#N)cc2)ccc1[N+](=O)[O-]`: the “activity change, negative = inhibition” value is 0.416%.

On to `Cc1ccc(NC(=O)CSc2nnc3[nH]c(=O)cc(C)n23)cc1Cl`, for which the “activity change, negative = inhibition” value was 1.62%. Still for that read-out and setting: then `Cc1csc2nc(COC(=O)c3ccccc3NC(=O)c3ccccc3Cl)cc(=O)n12`, with -0.509%; and `Cc1ccc(CN2CCCn3nc(C(=O)NCc4ccccc4Cl)cc3C2=O)cc1`, with -15.9%. As for `O=C(O)c1n[nH]nc1-c1ccccc1`, the Potency is 56.2 µM (active).

Regarding `Fc1ccc(-c2nc(Nc3cccc(Cl)c3)nc3c2COc2ccccc2-3)cc1`, the “activity change, negative = inhibition” value was -17.8%. The same measure, in the same setting: under `CCCS(=O)(=O)c1c(Nc2ccccc2C)sc(C(=O)c2ccccc2)c1N` stands -30.6%; under `O=C(NCCCO)C(=O)Nc1c2c(nn1-c1ccccc1)CSC2`, 7.43%. With `COc1ccc(-c2nc(C)c(CCNC(=O)c3ccc(C(F)(F)F)cc3)s2)cc1OC`, the “activity change, negative = inhibition” value was 3.9%. Still for that read-out and setting: then `Cc1nn(-c2nc(-c3ccccc3)cc(C(F)(F)F)n2)c(C)c1Cl`, with 47%. Still for that read-out and setting: under `O=c1[nH]c(NCCO)nnc1Cc1ccc(Cl)cc1` stands -11.6%; under `CC1CCN(CC(O)COc2ccc(C(=O)c3ccccc3)cc2)CC1` (stereo not drawn), 9.12%. In the case of `COc1ccccc1OCCNCC(O)COc1cccc2[nH]c3ccccc3c12` (stereo not drawn), the Potency is 39.8 µM (active). As for `Cc1cn(C)c(CC(=O)NCc2ccccc2)c1C(=O)O`, the “activity change, negative = inhibition” value was -14.6%. With `O=C(Cc1cccs1)Nc1nnc(SCc2ccc(F)cc2)s1`, the “activity change, negative = inhibition” value was 12.2%. The same measure, in the same setting: then `CCc1cc2c(cc3c(=O)n(CC(=O)N4CCN(c5cc(Cl)ccc5C)CC4)ncn32)s1`, with 5.16%. Regarding `CCCOc1ccc(NC(=O)CC2C(=O)N(c3ccccc3)C(=O)N2Cc2ccco2)cc1` (stereo not drawn), the “activity change, negative = inhibition” value was -32.9%. For `Cc1ccc(NC(=O)CN2C(=O)C(c3ccc(F)cc3)=NC23CCCCCC3)c(C)c1`, the “activity change, negative = inhibition” value was 37.2%. Same read-out and setting: then `CC(=O)c1cccc(NC(=O)c2nc(-c3ccccc3)n(-c3cccc(C)c3)n2)c1`, with -9.48%; and `Cc1ccc(/C=C2\SC(=S)N(CCC(=O)Nc3ccc(O)cc3)C2=O)cc1`, with 0.0674%.

For `O=c1c2ccccc2ncn1/N=C/c1ccccc1`, the “activity change, negative = inhibition” value is 0.598%. As for `CCN1C(=O)/C(=C2\SC(N3CCCCC3)=NC2=O)c2ccccc21`, the Potency was 39.8 µM (active). As to `COc1cc(CNC(=O)c2cc3n(n2)CCCN(Cc2cccc(F)c2)C3=O)cc(OC)c1OC`, the “activity change, negative = inhibition” value was -4.51%. Turning to `CC(C)Cn1c(C2CC(=O)N(c3ccccc3Cl)C2)nc2ccccc21` (stereo not drawn), the “activity change, negative = inhibition” value is -8.15%. `Cc1cc(C)cc(NS(=O)(=O)c2cc3c(cc2C)NC(=O)CO3)c1`: the “activity change, negative = inhibition” value was -32.2%.

As to `COc1ccc(-c2nnc(SCC(=O)c3ccco3)n2-c2ccccc2)cc1`, the “activity change, negative = inhibition” value was 8.78%. Still for that read-out and setting: then `O=C(Nc1ccc(Br)cc1)c1ccc(Br)c(S(=O)(=O)NCc2ccccc2)c1`, with -1.45%; and `COc1ccc(-c2nc3sc(CCNC(=O)C(C)(C)C)c(C)n3n2)cc1`, with -0.378%; and `Cc1ccc(Cl)cc1NC(=O)/C(C#N)=C\c1cn(Cc2ccc(F)cc2)c2ccccc12`, with -0.433%. For `Cn1c(COc2ccc(Cl)cc2)nc2ccccc2c1=O`, the Potency is 50.1 µM (active). Take `COc1ccccc1NC(=O)c1sc2nc(C)c(C(=O)Nc3ccc(Cl)cc3)c(-c3ccc(Br)cc3)c2c1N`: the “activity change, negative = inhibition” value is -20.6%. On the same count and under the same terms, then `Cc1ccc(-c2nc(CS(=O)(=O)CC(=O)NCc3ccccc3Cl)c(C)o2)cc1`, with -9.42%; and `Cc1ccc(Cl)cc1NC(=O)CCC(=O)N1CC(C)Sc2ccccc21` (stereo not drawn), with -4.18%. `CCCN(CCC)S(=O)(=O)c1ccc(C(=O)Nc2sc3c(c2C(=O)OC)CCN(CC)C3)cc1`: the “activity change, negative = inhibition” value was 5.32%. On the same count and under the same terms, then `COc1ccc(NC(=O)CN2CCCN(Cc3ccccc3)S2(=O)=O)cc1`, with -14.2%. Take `CC1=NN(Cc2ccccc2)C(=O)/C1=C/c1ccc(N(C)C)cc1`: the Potency was 2 µM (active). As to `Cc1ccc2c(Cl)c(C(=O)Nc3nn[nH]n3)sc2c1`, the Potency is 50.1 µM (active). Take `COc1cccc(NC(=O)C2CCN(c3cc(C)nc4c(-c5ccc(Cl)cc5)c(C)nn34)CC2)c1`: the “activity change, negative = inhibition” value is -5.79%. The same measure, in the same setting: then `Cc1ccc(C2CCN(C(=O)c3cnn(-c4ccccc4Cl)c3C3CCN(C(=O)OC(C)(C)C)CC3)C2)cc1` (stereo not drawn), with -17.9% [at 57.1 µM].
